Test system: Vero E6 infected with SARS-CoV-2
Assay: inhibition of SARS-CoV-2 cytopathic effect; higher = more antiviral protection, active = above 15
Conditions: 48 h

Measured: inhibition of SARS-CoV-2 cytopathic effect

O=C1N[C@@H]2[C@@H](O)[C@@H](O)[C@H](O)[C@@H](CO)N2C1=O [kifunensine]
inactive: 1 nM 0.31% | 8.33 nM 1.46% | 100 nM 3.44% | 833.33 nM 4.14% | 10000 nM 14.9%

CC(=O)OCC(=O)[C@@]1(O)CC[C@H]2[C@@H]3CCC4=CC(=O)CC[C@]4(C)[C@H]3C(=O)C[C@@]21C [cortisone-acetate]
inactive: 1 nM -0.91% | 8.33 nM -1.31% | 100 nM -1.03% | 833.33 nM 0.49% | 10000 nM 0.27%

CCOC(=O)C1=C(C)NC(C)=C(C(=O)OC)[C@@H]1c1cccc([N+](=O)[O-])c1 (racemic) [nitrendipine]
inactive: 1 nM 1.59% | 8.33 nM 0.33% | 100 nM -3.74% | 833.33 nM -0.45% | 10000 nM 4.26%

[NH-]c1c[n+](N2CCOCC2)no1 [linsidomine]
inactive: 1 nM 0.45% | 8.33 nM 3.55% | 100 nM 0.57% | 833.33 nM -0.32% | 10000 nM 1.99%

CC/C(=C(/c1ccc(/C=C/C(=O)O)cc1)c1ccc2[nH]ncc2c1)c1ccc(F)cc1Cl
inactive: 1 nM 4.17% | 8.33 nM -1.18% | 100 nM -1.84% | 833.33 nM 0.21% | 10000 nM -0.85%

CC(=O)/N=c1/sc(S(N)(=O)=O)nn1C [methazolamide]
inactive: 1 nM 2.05% | 8.33 nM 1.62% | 100 nM -1.26% | 833.33 nM -0.76% | 10000 nM 1.82%

Cc1cn2nc([C@@H]3CCCCN3C(=O)c3cc(Cl)ccc3NS(C)(=O)=O)cc2nc1N1CC[C@H](N)C1 [presatovir]
inactive: 1 nM 2.31% | 8.33 nM 0.48% | 100 nM -1.98% | 833.33 nM -1.96% | 10000 nM -4.09%

COc1cc(N2CCC(O)CC2)ccc1Nc1cc(Nc2ccccc2S(=O)(=O)C(C)C)c2cc[nH]c2n1
inactive: 1 nM 5.38% | 8.33 nM 3.7% | 100 nM -1.89% | 833.33 nM 0.98% | 10000 nM -7.51%

N[C@@H](CSC(c1ccccc1)(c1ccccc1)c1ccccc1)C(=O)O [S-trityl-L-cysteine]
inactive: 1 nM -0.89% | 8.33 nM -0.64% | 100 nM -2.17% | 833.33 nM -0.68% | 10000 nM -1.72%

O=C(O)C(O)C(O)C(=O)O (stereo not given) [tartaric-acid]
inactive: 1 nM -3.77% | 8.33 nM -4.25% | 100 nM -5.86% | 833.33 nM -1.6% | 10000 nM -0.64%

C[n+]1cccc(C(=O)[O-])c1 [trigonelline]
inactive: 1 nM 5.14% | 8.33 nM 3.85% | 100 nM 1.81% | 833.33 nM 1.44% | 10000 nM 0.82%

Cc1cc(C)nc(NS(=O)(=O)c2ccc(N)cc2)n1 [sulfamethazine]
inactive: 1 nM -2.32% | 8.33 nM 0.49% | 100 nM 0.37% | 833.33 nM 0.92% | 10000 nM -1.06%

C[C@H](Cc1ccc2c(c1)OC(C(=O)O)(C(=O)O)O2)NC[C@H](O)c1cccc(Cl)c1
inactive: 1 nM 0.95% | 8.33 nM 3.71% | 100 nM -1.72% | 833.33 nM -1.35% | 10000 nM 2.18%

COc1cc2c(cc1OC)CC(=O)N(CCCN(C)C[C@H]1Cc3cc(OC)c(OC)cc31)CC2 [ivabradine]
inactive: 1 nM -0.16% | 8.33 nM -0.37% | 100 nM -0.32% | 833.33 nM -1.75% | 10000 nM -1.11%

C=CCCCCCCCCC(=O)[O][Zn][O]C(=O)CCCCCCCCC=C [zinc-undecylenate]
inactive: 1 nM 0.73% | 8.33 nM 0.52% | 100 nM -0.83% | 833.33 nM 0.72% | 10000 nM 2.73%

CCc1c2c(nc3ccc(O)cc13)-c1cc3c(c(=O)n1C2)COC(=O)[C@]3(O)CC
inactive: 1 nM 1.57% | 8.33 nM 0.05% | 100 nM -1.96% | 833.33 nM -6.66% | 10000 nM -16.9%

CCn1cc(C(=O)O)c(=O)c2cc(F)c(N3CCN(C)CC3)cc21 [pefloxacin]
inactive: 1 nM 2.27% | 8.33 nM -0.13% | 100 nM 2.84% | 833.33 nM -0.06% | 10000 nM 1.98%

CCCCCCCCCCCCCCCC[N+](C)(C)CCN(Cc1ccc(OC)cc1)c1ncccn1 [thonzonium]
inactive: 1 nM -1.08% | 8.33 nM -1.07% | 100 nM 3.19% | 833.33 nM -1.67% | 10000 nM -15.8%

C=CC(=O)Nc1ccc2ncnc(Nc3cccc(Br)c3)c2c1
inactive: 1 nM -0.46% | 8.33 nM -1.31% | 100 nM -13.7% | 833.33 nM -13.8% | 10000 nM -13.2%

O=C1C(Cl)=C(NCCN2CCOCC2)C(=O)c2ncccc21
inactive: 1 nM -0.37% | 8.33 nM 1.19% | 100 nM 1.71% | 833.33 nM 6% | 10000 nM -17.2%

Clc1ccc2c(NCCNc3ccnc4cc(Cl)ccc34)ccnc2c1
inactive: 1 nM -2.64% | 8.33 nM 0.71% | 100 nM 5.21% | 833.33 nM 0.16% | 10000 nM 0%

Oc1noc2c1CCNC2 [gaboxadol]
inactive: 1 nM -0.68% | 8.33 nM 2.6% | 100 nM 1.13% | 833.33 nM 0.58% | 10000 nM -2.2%

O=C(O)CCc1ccc(NCc2cccc3c2CCCN3CCOc2ccccc2)cc1F
inactive: 1 nM 2.94% | 8.33 nM 4.34% | 100 nM -0.81% | 833.33 nM 1.53% | 10000 nM 0.9%

OCc1ccc(CO)o1 [2,5-furandimethanol]
inactive: 1 nM -0.97% | 8.33 nM 0.38% | 100 nM 0.27% | 833.33 nM 2.21% | 10000 nM 0.97%

Nc1nc(CC(=O)Nc2ccc(CCNC[C@H](O)c3ccccc3)cc2)cs1 [mirabegron]
inactive: 1 nM -0.75% | 8.33 nM -0.61% | 100 nM 1.85% | 833.33 nM -1.35% | 10000 nM -3.3%

COc1cc2c(CCNC(C)=O)c[nH]c2cc1Cl [6-chloromelatonin]
inactive: 1 nM 0.92% | 8.33 nM 0.78% | 100 nM -1.78% | 833.33 nM 4.57% | 10000 nM -13.2%

COC(=O)N/N=C/c1c[n+]([O-])c2ccccc2[n+]1[O-] [carbadox]
inactive: 1 nM -0.14% | 8.33 nM -0.55% | 100 nM 0.99% | 833.33 nM -11.6% | 10000 nM 0.87%

CN1CCN(CC/C=C2/c3ccccc3Sc3ccc(S(=O)(=O)N(C)C)cc32)CC1 [thiothixene]
inactive: 1 nM -3.86% | 8.33 nM -3.67% | 100 nM -4.39% | 833.33 nM -3.71% | 10000 nM 14%

C=CCNc1nc(NCC=C)nc(N2CCN(C(c3ccc(F)cc3)c3ccc(F)cc3)CC2)n1 [almitrine]
inactive: 1 nM -6.44% | 8.33 nM -3.95% | 100 nM -7.43% | 833.33 nM -4.59% | 10000 nM -8.59%

O=C(Nc1ccc(S(=O)(=O)C(F)(F)F)cc1)C1=CCN(c2ncccc2C(F)(F)F)CC1
inactive: 1 nM 0.25% | 8.33 nM -1.04% | 100 nM -1.04% | 833.33 nM -0.34% | 10000 nM -2.58%

N#Cc1c(N)nc(SCc2ncc[nH]2)c(C#N)c1-c1ccc(O)cc1
inactive: 1 nM -0.59% | 8.33 nM -2.41% | 100 nM 1.83% | 833.33 nM -3.13% | 10000 nM 0.18%

NC1(Cc2ccc(Cl)cc2)CCN(c2ncnc3[nH]ccc23)CC1
inactive: 1 nM -1.05% | 8.33 nM 0.05% | 100 nM -0.65% | 833.33 nM 0.89% | 10000 nM -9.28%

CCc1cc2c(c(CC)n1)CCC(=O)N2Cc1ccc(-c2ccccc2-c2nnn[nH]2)cc1
inactive: 1 nM -4.46% | 8.33 nM -5.09% | 100 nM -2.79% | 833.33 nM -3.64% | 10000 nM -0.49%

CN1CCCN(C(c2ccccc2)c2ccc(Cl)cc2)CC1 (stereo not given) [homochlorcyclizine]
inactive: 1 nM 2.1% | 8.33 nM 1.84% | 100 nM 1.43% | 833.33 nM -2.39% | 10000 nM -1.32%

CCN1C(C)(C)CC(Oc2ccc(C(=O)Nc3ccc(NC(=O)Nc4cc(C(C)(C)C)on4)cc3)nc2)CC1(C)C
inactive: 1 nM -2.79% | 8.33 nM -0.55% | 100 nM -1.48% | 833.33 nM -1.05% | 10000 nM -4.86%

CC(C)(C)n1nc(-c2cccc3ccccc23)c2c(N)ncnc21 [1-naphthyl-PP1]
inactive: 1 nM 0.05% | 8.33 nM 1.77% | 100 nM 1.73% | 833.33 nM 1.24% | 10000 nM -4.31%

COc1ccc(S(=O)(=O)N(C(C)=O)c2ccccc2/C=C/c2cc[n+]([O-])cc2)cc1
inactive: 1 nM 2.08% | 8.33 nM 0.26% | 100 nM -2.17% | 833.33 nM -2.71% | 10000 nM -2.49%

CC(C)C(=O)OC[C@H]1O[C@@H](n2ccc(N)nc2=O)[C@](C)(F)[C@@H]1OC(=O)C(C)C [mericitabine]
inactive: 1 nM -0.35% | 8.33 nM -2.22% | 100 nM 2.05% | 833.33 nM -0.85% | 10000 nM 1.88%

COc1cc(OC)c2c(=O)[nH]c(-c3cc(C)c(OCCO)c(C)c3)nc2c1 [apabetalone]
inactive: 1 nM -0.27% | 8.33 nM 0.93% | 100 nM 2.32% | 833.33 nM -1.57% | 10000 nM -0.84%

O=C(O)c1c(Cl)c(Cl)c(Cl)c(Cl)c1-c1c2cc(I)c(=O)c(I)c-2oc2c(I)c(O)c(I)cc12 [rose-bengal]
inactive: 1 nM -2.56% | 8.33 nM -2.17% | 100 nM 1.8% | 833.33 nM -2.12% | 10000 nM -13.9%

Reference: the supplement of paper PMC13380429
